# Experimental data from PMC8384837, “Expanding the binding specificity for RNA recognition by a PUF domain”.
# Tests used:
# Assay in all cases: yeast three-hybrid, YBZ-1, SC-Leu-His + 0.5 mM 3-AT, 4 days
# Conditions in all cases: tags: N-Gal4 AD-HA kept; label: inside an RPR1-promoter hybrid RNA with tandem MS2 sites; ssRNA
# PUM1 PUF domain R1-SGD = PUM1 PUF domain R1-SGD (Homo sapiens, UniProt Q14671 828-1176, R864G;Q867D)
# Method in brief: (§1)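 The interaction score is the log change in variant frequency from input to selection. Scores were computed in log2 with a pseudocount of 1 for absent variants, using Illumina sequencing of PCR-amplified repeat regions. The input came from four days on SC-Leu and the selection from four days on SC-Leu-His + 0.5 mM 3-AT. The cells were strain YBZ-1 (LexA–MS2 coat fusion, HIS3 reporter) co-expressing Pumilio-1 PUF domain libraries and matching RNA elements from a centromeric plasmid.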
# PUM1 PUF domain R3-GCR = PUM1 PUF domain R3-GCR (Homo sapiens, UniProt Q14671 828-1176, C935G;R936C;Q939R)
# Method in brief: as §1
# PUM1 PUF domain R3-RNG = PUM1 PUF domain R3-RNG (Homo sapiens, UniProt Q14671 828-1176, C935R;R936N;Q939G)
# Method in brief: as §1
# PUM1 PUF domain R3-RSA = PUM1 PUF domain R3-RSA (Homo sapiens, UniProt Q14671 828-1176, C935R;R936S;Q939A)
# PUM1 PUF domain R3-RSA, sequence (Q14671 828-1176 C935R/R936S/Q939A): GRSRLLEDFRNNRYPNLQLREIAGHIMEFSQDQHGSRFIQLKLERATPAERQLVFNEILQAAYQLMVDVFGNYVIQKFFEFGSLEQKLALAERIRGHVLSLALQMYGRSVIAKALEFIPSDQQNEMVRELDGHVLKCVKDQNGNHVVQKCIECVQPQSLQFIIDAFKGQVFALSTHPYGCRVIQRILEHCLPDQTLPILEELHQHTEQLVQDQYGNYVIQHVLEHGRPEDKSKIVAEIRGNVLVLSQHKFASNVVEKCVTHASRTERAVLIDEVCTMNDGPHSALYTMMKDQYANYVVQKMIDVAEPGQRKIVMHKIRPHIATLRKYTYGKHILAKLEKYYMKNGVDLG
# Method in brief: as §1
# PUM1 PUF domain R7-GNG = PUM1 PUF domain R7-GNG (Homo sapiens, UniProt Q14671 828-1176, S1079G;E1083G)
# PUM1 PUF domain R7-GNG, sequence (Q14671 828-1176 S1079G/E1083G): as the sequence (Q14671 828-1176 C935R/R936S/Q939A) above, with R108C, S109R, A112Q, S252G, E256G counted along it
# Method in brief: as §1
# PUM1 PUF domain R6-SFC = biological target: T1, PUM1 PUF domain R6-SFC (Homo sapiens, UniProt Q14671 828-1176, N1043S;Y1044F;Q1047C)
# T1 sequence: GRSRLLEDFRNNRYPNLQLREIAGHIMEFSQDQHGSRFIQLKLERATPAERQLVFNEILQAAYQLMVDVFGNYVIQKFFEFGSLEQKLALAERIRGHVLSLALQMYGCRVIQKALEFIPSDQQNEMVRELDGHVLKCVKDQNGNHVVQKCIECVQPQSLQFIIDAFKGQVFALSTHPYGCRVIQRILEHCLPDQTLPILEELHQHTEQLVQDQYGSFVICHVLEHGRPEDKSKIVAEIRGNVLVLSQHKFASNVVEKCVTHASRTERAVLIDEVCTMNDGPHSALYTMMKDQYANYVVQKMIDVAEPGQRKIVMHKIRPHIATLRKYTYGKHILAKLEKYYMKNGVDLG
# Method in brief: as §1
# PUM1 PUF domain R4-ANG = PUM1 PUF domain R4-ANG (Homo sapiens, UniProt Q14671 828-1176, N971A;H972N;Q975G)
# Method in brief: as §1
# PUM1 PUF domain R8-RHQ = PUM1 PUF domain R8-RHQ (Homo sapiens, UniProt Q14671 828-1176, N1122R;Y1123H)
# Method in brief: as §1
# PUM1 PUF domain R5-AYY = PUM1 PUF domain R5-AYY (Homo sapiens, UniProt Q14671 828-1176, C1007A;R1008Y;Q1011Y)
# PUM1 PUF domain R5-AYY, sequence (Q14671 828-1176 C1007A/R1008Y/Q1011Y): as the sequence (Q14671 828-1176 C935R/R936S/Q939A) above, with R108C, S109R, A112Q, C180A, R181Y, Q184Y counted along it
# Method in brief: as §1
# PUM1 PUF domain R5-FNS = PUM1 PUF domain R5-FNS (Homo sapiens, UniProt Q14671 828-1176, C1007F;R1008N;Q1011S)
# Method in brief: as §1
# PUM1 PUF domain R5-RNA = PUM1 PUF domain R5-RNA (Homo sapiens, UniProt Q14671 828-1176, C1007R;R1008N;Q1011A)
# Method in brief: as §1
# PUM1 PUF domain R5-RNV = PUM1 PUF domain R5-RNV (Homo sapiens, UniProt Q14671 828-1176, C1007R;R1008N;Q1011V)
# PUM1 PUF domain R5-RNV, sequence (Q14671 828-1176 C1007R/R1008N/Q1011V): as the sequence (Q14671 828-1176 C935R/R936S/Q939A) above, with R108C, S109R, A112Q, C180R, R181N, Q184V counted along it
# Method in brief: as §1
# PUM1 PUF domain R5-DHG = PUM1 PUF domain R5-DHG (Homo sapiens, UniProt Q14671 828-1176, C1007D;R1008H;Q1011G)
# PUM1 PUF domain R5-DHG, sequence (Q14671 828-1176 C1007D/R1008H/Q1011G): as the sequence (Q14671 828-1176 C935R/R936S/Q939A) above, with R108C, S109R, A112Q, C180D, R181H, Q184G counted along it
# Method in brief: as §1
# PUM1 PUF domain R5-MHS = PUM1 PUF domain R5-MHS (Homo sapiens, UniProt Q14671 828-1176, C1007M;R1008H;Q1011S)
# PUM1 PUF domain R5-MHS, sequence (Q14671 828-1176 C1007M/R1008H/Q1011S): as the sequence (Q14671 828-1176 C935R/R936S/Q939A) above, with R108C, S109R, A112Q, C180M, R181H, Q184S counted along it
# Method in brief: as §1
sequence,measurement,setting,value
GGCUAGAACUAGUGGAUCCCCCGGCGCCCGGCGGCUCGAGCCCGGGUAAGUGUAAAUGGUCUGCAUGCCGCCGGGCGCCAUGCCUGCAGGUCGACUCUAGAAAACAUG,binding signal,PUM1 PUF domain R1-SGD,5.76 log2 enrichment (interaction score)
GGCUAGAACUAGUGGAUCCCCCGGCGCCCGGCGGCUCGAGCCCGGGUAAGUGUAAUUAGUCUGCAUGCCGCCGGGCGCCAUGCCUGCAGGUCGACUCUAGAAAACAUG,binding signal,PUM1 PUF domain R3-GCR,2.22 log2 enrichment (interaction score)
same,binding signal,PUM1 PUF domain R3-RNG,3.75 log2 enrichment (interaction score)
same,binding signal,PUM1 PUF domain R3-RSA,3.54 log2 enrichment (interaction score)
GGCUAGAACUAGUGGAUCCCCCGGCGCCCGGCGGCUCGAGCCCGGGUAAGUUUAAAUAGUCUGCAUGCCGCCGGGCGCCAUGCCUGCAGGUCGACUCUAGAAAACAUG,binding signal,PUM1 PUF domain R7-GNG,5.55 log2 enrichment (interaction score)
GGCUAGAACUAGUGGAUCCCCCGGCGCCCGGCGGCUCGAGCCCGGGUAAGUGUAAAUAGUCUGCAUGCCGCCGGGCGCCAUGCCUGCAGGUCGACUCUAGAAAACAUG,binding signal,PUM1 PUF domain R6-SFC,4.7 log2 enrichment (interaction score)
same,binding signal,PUM1 PUF domain R3-GCR,0.62 log2 enrichment (interaction score)
same,binding signal,PUM1 PUF domain R4-ANG,0.25 log2 enrichment (interaction score)
same,binding signal,PUM1 PUF domain R8-RHQ,3.7 log2 enrichment (interaction score)
same,binding signal,PUM1 PUF domain R5-AYY,3.24 log2 enrichment (interaction score)
GGCUAGAACUAGUGGAUCCCCCGGCGCCCGGCGGCUCGAGCCCGGGUAAGUGUUAAUAGUCUGCAUGCCGCCGGGCGCCAUGCCUGCAGGUCGACUCUAGAAAACAUG,binding signal,PUM1 PUF domain R5-FNS,3.5 log2 enrichment (interaction score)
same,binding signal,PUM1 PUF domain R5-RNA,2.33 log2 enrichment (interaction score)
same,binding signal,PUM1 PUF domain R5-RNV,2.58 log2 enrichment (interaction score)
same,binding signal,PUM1 PUF domain R5-DHG,4.67 log2 enrichment (interaction score)
same,binding signal,PUM1 PUF domain R5-MHS,5.58 log2 enrichment (interaction score)
